# LDHA block: qHTS assay for inhibitors of human lactate dehydrogenase; L-lactate dehydrogenase A chain (Homo sapiens), P00338; purified LDHA, NADH/diaphorase-resazurin fluorescence; active compounds read low; activity change, % (values are at about 110 or 230 µM); actives 0.15% (n = 480,000); AID 1347041, 2019; in the data active = activity change below about -30%; inconclusive = mostly about -25% to -30%;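 also: plate controls were DMSO wells for no effect and wells without enzyme for full effect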
#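 Human LDH5 at 2 nM final in Tris HCl pH 7.4 with 0.06 mM NADH and 0.2 mM pyruvate, reacted 5 minutes at room temperature. Remaining NADH coupled via diaphorase/resazurin; resorufin fluorescence read at 0 and 20 minutes, normalized to enzyme-free and DMSO wells.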
# IL-1B inflam inh: qHTS for Inhibitors of Inflammasome Signaling: IL-1-beta AlphaLISA Primary Screen. AID 743279, 2014. THP-1 LPS/ATP IL-1B secretion, AlphaLISA, 16 h; active compounds read low. activity change, % at 57.5 µM. actives 4.7% (n = 360,000); in the data active = activity change below about -50%; inconclusive = mostly about -30% to -49%
#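 THP-1 cells pretreated 1 hr with compounds (up to 57.5 uM final), then stimulated with LPS (250 ng/mL final) plus ATP (1.25 mM final); secreted IL-1B measured by AlphaLISA after 16 hr, decreased signal indicating inhibition.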
# Gal4-VP16 FLuc: VP16 counterscreen qHTS for inhibitors of ROR gamma transcriptional activity. Drosophila S2 Gal4-VP16 UAS-luciferase, luminescence, 20 h. Potency, µM (doses to about 53.6 µM), inactives show at the top dose activity, negative = inhibition, most hits filed as inhibitors. actives 3.5% (n = 310,000);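 also: Gal4-VP16 expression switched on by copper sulfate through the metallothionein promoter; potency is read from the fitted curve at half-maximal effect; nearly all actives have a fitted effect of over 50% in size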
# RORgamma inh: qHTS for inhibitors of ROR gamma transcriptional activity; AID 2551, 2010; Nuclear receptor ROR-gamma (Mus musculus), P51450; Drosophila S2 Gal4-RORgamma UAS-luciferase reporter, 20 h; Potency, µM (doses to about 53.6 µM), for inactives: at the top dose activity change, negative = inhibition, hits mostly inhibitors; actives 5.4% (n = 310,000); also: potency is read from the fitted curve at half-maximal effect; nearly all actives have a fitted effect of over 60% in size
# Target sequence (P51450 whole entry, looked up, the tested form may be a part): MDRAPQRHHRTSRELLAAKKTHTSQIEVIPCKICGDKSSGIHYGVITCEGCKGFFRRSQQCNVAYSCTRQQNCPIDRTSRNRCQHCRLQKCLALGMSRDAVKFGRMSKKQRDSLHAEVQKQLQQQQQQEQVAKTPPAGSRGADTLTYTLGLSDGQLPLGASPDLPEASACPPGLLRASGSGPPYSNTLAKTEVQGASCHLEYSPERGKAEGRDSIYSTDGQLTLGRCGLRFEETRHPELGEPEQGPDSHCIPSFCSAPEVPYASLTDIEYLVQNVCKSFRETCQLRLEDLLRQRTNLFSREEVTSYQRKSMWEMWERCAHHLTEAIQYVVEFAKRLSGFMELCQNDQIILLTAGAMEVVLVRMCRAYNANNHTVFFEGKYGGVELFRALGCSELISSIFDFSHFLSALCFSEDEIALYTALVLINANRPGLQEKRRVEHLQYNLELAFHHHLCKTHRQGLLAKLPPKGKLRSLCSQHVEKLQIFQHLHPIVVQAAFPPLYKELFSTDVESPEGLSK
#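 Drosophila S2 cells stably expressing Gal4-DBD/mouse RORγ fusion under metallothionein promoter plus UAS-luciferase; compound 1 h, then 700 uM CuSO4 induction for 20 h at ambient temperature; inhibition read as reduced luminescence.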
# TDP1 cell noCPT: qHTS for Inhibitors of human tyrosyl-DNA phosphodiesterase 1 (TDP1): qHTS in cells in absence of CPT. AID 686978, 2013. DT40 Tdp1-/- hTDP1 cells, no CPT, ATP luminescence, 48 h. Potency, µM (highest dose often 46.2 µM), for inactives: top-dose activity change, negative = growth inhibition, actives largely listed as inhibitors. actives 15% (n = 420,000); also: potency is read from the fitted curve at half-maximal effect; nearly all actives have a fitted effect of over 55% in size
#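 Compound effects on proliferation are scored in DT40 Tdp1-/-;hTDP1 cells in the absence of CPT. ATP levels (CellTiter-Glo luminescence) are recorded after a ≥48 hr, 37 °C incubation.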
# DT40 TDP1 CPT: qHTS for Inhibitors of human tyrosyl-DNA phosphodiesterase 1 (TDP1): qHTS in cells in presence of CPT. chicken DT40 Tdp1-/-;hTDP1 cells + 20 nM CPT, ATP luminescence, 48 h. Potency, µM (doses to about 46.2 µM), for inactives: at the highest dose activity change, negative = growth inhibition, most hits filed as inhibitors. actives 12% (n = 420,000); also: potency is read from the fitted curve at half-maximal effect; nearly all actives have a fitted effect of over 55% in size
#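 Cell growth measured by CellTiter-Glo luminescence after a minimum 48 h, 37 C compound exposure with 20 nM CPT in Tdp1-knockout DT40 cells stably expressing hTDP1, seeded 400/well; qHTS titration format.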
# The depositor's hits bear a star; ? = inconclusive; . = not tested or not shown; [ ] = dose if it differs, or a comment. Shown are actives, neighbours in structure and some others; about 18% of the full set was active somewhere. Unless noted, calls follow the shape of the dose curve; as a rule, active = well fitted curve in the direction sought with a large enough effect; inconclusive = small, poorly fitted or top-dose-only effect, or another doubt; inactive = no such curve, though single readings can be large; an effect the other way counts as inactive or inconclusive. Unless noted, % is scaled to controls: 0 for no effect and ±100 for the full control effect.
SMILES,LDHA block,IL-1B inflam inh,Gal4-VP16 FLuc,RORgamma inh,TDP1 cell noCPT,DT40 TDP1 CPT
CCCCCCOc1ccc(C(=O)CCN(C)C)cc1,1.0,.,.,.,.,.
N=C1/C(=C/c2cccs2)C(=O)N=C2SN=C(SCc3ccccc3)N12,-17.9,16.0,18.2%,40.9%,-28.8%,-12.6%
O=S(=O)(c1ccccc1)N1CCN=C1SCc1ccc(Cl)cc1,0.2,7.9,?,37.1%,18.4µM*,?
CCOC(=O)c1ccc2ncc(C(=O)OCC)c(Nc3cc(C)ccc3OC)c2c1,-5.6,.,.,.,.,.
COc1cc(OC)c(/C=C/c2ccc3ccccc3[n+]2[O-])c(OC)c1,1.1,.,.,.,?,?
CCOC(=O)C1=C(C)NC(C)=C(C(=O)OCC)C1C(=O)OCC(=O)NCc1ccco1,1.0,28.8,.,.,20.6µM*,-55.3%
CCCCNc1c(-c2ccc(SC(C)CC)cc2)nc2cnccn12 (configuration not stated),10.2,-71.9*,.,.,8.2µM*,9.2µM*
CC(C)(C)c1noc(CN2CCN(C(=O)c3cccs3)CC2)n1,4.2,.,.,.,.,.
CC(CCc1ccco1)NC(=O)c1cc2c(-c3ccccc3F)nn(C)c2s1 (configuration not stated),-1.1,-23.9,-21.9%,?,?,?
O=S(=O)(c1ccc2ccccc2c1)N1CCN=C1SCc1cccnc1,4.8,-25.7,-17.8%,-0.6%,?,23.1µM*
c1ccc(Sc2cccc3ccccc23)c(CNC2=NCCN2)c1,-22.5,?,-14.4%,8.7%,11.6µM*,13µM*
COc1ccc(NC(=O)N[C@@H](CCSC)C(=O)O)c(OC)c1,-11.0,.,.,.,.,.
CCOC(=O)c1ccc(NC(=S)N(CCCN2CCCC(C)C2)Cc2ccco2)cc1 (configuration not stated),-0.1,-22.1,-5.0%,-12.3%,?,-28.8%
CCN(CC)S(=O)(=O)c1cc(NC(=O)C(C)N2CCN(c3ccccn3)CC2)ccc1C (configuration not stated),-10.7,-1.1,1.9%,21.1%,14.6µM*,18.4µM*
COc1ccc(N(Cc2cccs2)C(=O)c2ccccc2C)cc1,3.9,.,.,.,13µM*,11.6µM*
COc1ccc(S(=O)(=O)NCc2ccccn2)cc1OC,-5.9,40.3,8.8%,4.3%,-3.1%,7.7%
CCCC(=O)c1cc(F)c(N2CCN(S(=O)(=O)c3ccccc3)CC2)cc1C,0.9,-58.8*,-9.6%,0.1%,11.2µM*,16.4µM*
S=c1nc(C2CCCCC2)[nH]c2ccccc12,-16.5,33.2,8.91µM*,0.631µM*,?,-10.2%
COc1ccc(CNC(=O)CCc2ncc(-c3ccc(C)cc3)o2)cc1,5.7,.,.,.,.,.
O=C(Nc1ncn(Cc2ccccc2F)n1)c1cc(S(=O)(=O)N2CCCC2)c(Cl)cc1Cl,-1.7,.,.,.,.,.
Cc1nc(C(=O)Nc2cc(Cl)ccc2Cl)nn1-c1cc(OC(C)C)c(Cl)cc1Cl,2.4,12.2,0.4%,-2.0%,11.6µM*,16.4µM*
Cc1cccc(C2C3=C(COC3=O)Nc3c2c(=O)[nH]c(=O)n3CC(C)C)c1 (configuration not stated),-2.5,.,.,.,.,.
S=c1[nH]nc(Cc2ccccc2)n1Cc1ccco1,3.5,-10.4,12.6µM*,14.1µM*,-9.1%,-29.1%
Cc1ccc2oc(C(=O)NCC(c3ccc(Cl)cc3)N3CCOCC3)c(C)c2c1 (configuration not stated),2.2,.,.,.,10.3µM*,8.2µM*
COCCN=C1N[C@@H](c2ccccc2)C(C(=O)OC)=C(C)N1Cc1ccccc1,1.4,-16.6,-13.1%,-5.5%,23.1µM*,?
N#Cc1ccc(SCc2ccccc2)cc1SCc1ccccc1,2.7,.,.,.,.,.
